Results as given in the supplement of paper PMC6555819.

Legend:
Assay in all cases: PBM binding z-score (relative to random genomic background probes); higher = stronger binding; sequences stand for … in GC…GCGATTGACAGCGTAGAATGAAGG
[1] = tested on: PPARg:RXRa DBDmut IVT, anti-RXR (DBD mutation: RXRa K156A/R161A, NR concentration 270 nM, RXRa partner concentration 90 nM)
Summary of the method: (§1)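 Binding z-scores take random background probes as their reference. They come from custom Agilent 4×180K protein-binding microarrays incubated 1 h with ligand-free nuclear receptor dimers, with antibodies against each partner (one per run) detecting binding. Scanned fluorescence was regression-normalized.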

[2] = tested on: PPARg:RXRa IVT, anti-PPARg (NR concentration 270 nM, RXRa partner concentration 90 nM)
Summary of the method: as §1

[3] = tested on: PPARg DBDmut:RXRa IVT, anti-PPARg (DBD mutation: PPARg1 K132A/R137A, NR concentration 270 nM, RXRa partner concentration 90 nM)
Summary of the method: as §1

[4] = tested on: PPARg DBDmut IVT, anti-PPARg (DBD mutation: PPARg1 K132A/R137A, NR concentration 270 nM)
Summary of the method: as §1

[5] = tested on: PPARg homodimer (NR concentration 180 nM)
Summary of the method: as §1

[6] = tested on: PXR:RXRa (NR concentration 270 nM, RXRa partner concentration 90 nM)
Summary of the method: as §1

[7] = tested on: PXR homodimer (NR concentration 270 nM)
Summary of the method: as §1

[8] = tested on: RARa:RXR (NR concentration 270 nM, RXRa partner concentration 90 nM)
Summary of the method: as §1

[9] = tested on: RARa homodimer (NR concentration 270 nM)
Summary of the method: as §1

[10] = tested on: RARb:RXRa (NR concentration 270 nM, RXRa partner concentration 90 nM)
Summary of the method: as §1

| Sequence | PBM binding z-score [1] | PBM binding z-score [2] | PBM binding z-score [3] | PBM binding z-score [4] | PBM binding z-score [5] | PBM binding z-score [6] | PBM binding z-score [7] | PBM binding z-score [8] | PBM binding z-score [9] | PBM binding z-score [10] |
| --- | --- | --- | --- | --- | --- | --- | --- | --- | --- | --- |
| GCATATAGGGAATACAAGGTGAAAGTCCGATTGT | 1.83 | 1.35 | 0.819 | -0.152 | 0.308 | 0.0196 | -0.0382 | 1.58 | 0.263 | 0.266 |
| TAGCCTAGGTCATGGGGCCAGTATAGTACGCATC | 1.84 | 3.72 | 0.968 | -0.401 | 3.22 | 2.19 | -0.641 | 3.54 | 0.443 | 3.94 |
| CCTATTGGGCCAAGGTCATTGATCAGTCAAAGCA | 1.98 | 2.52 | -0.54 | 0.103 | 2.09 | 3.72 | 1.21 | 3.94 | 0.101 | 3.33 |
| CGTCCAAGGGCAAGGTCAGTGAAAGAGACTCGAA | 0.735 | 1.62 | -1.01 | -1.55 | 0.963 | 1.68 | -0.101 | 2.16 | 0.0198 | 3.94 |
| AGAACGAGGGCACGCTGAGTTGATAACAGAGTAG | 4.19 | 3.68 | 0.246 | 0.187 | 0.159 | 1.33 | 0.018 | 0.895 | -0.194 | 2.4 |
| TGAATGAGCTTAAAGATCAGGGAACGTGGCGTCG | -0.909 | -0.722 | -0.0715 | -0.43 | -0.49 | -0.508 | -0.697 | -0.284 | -0.372 | -0.351 |
| ATCGAACGGTCGAAGGTGAGTATACCCACCCGAA | -0.97 | 0.443 | 0.226 | -0.543 | -0.177 | -0.254 | -0.523 | 0.0689 | -0.549 | 1.05 |
| CGTCAATGTTCAACTAAGGTAACGTAAAGCACGC | 0.201 | 0.781 | 0.0203 | 0.928 | 0.877 | 0.252 | 0.0149 | 1.05 | 0.784 | 0.573 |
| CAAACTAGGTCAAAGGTAAAAGTCGAGCCAACCA | 8.99 | 9.08 | 2.75 | 1.05 | 2.75 | 3.48 | -0.123 | 5.33 | 0.696 | 4.21 |
| GCTTGCAGGCCATTTGGGTCACTCAATGACGGGC | 3.07 | 3.01 | -0.212 | -0.514 | 0.237 | 0.662 | 0.0952 | 1.09 | -0.792 | 1.76 |
| ACAGACAGGTGAGTGAAGGTTACTCAGCTGGACG | 0.352 | 1.16 | 0.332 | 0.037 | 0.138 | 0.646 | -0.03 | 0.952 | 0.201 | 1.15 |
| ATATGTAGGTTAGCTGGGGTCATTAAGACTAGGC | 7.01 | 6.64 | 3.24 | 2.7 | 2.8 | 5.91 | 3.46 | 5.15 | 1.22 | 3 |
| ACTATTAGTGGACTTAGGGCAACCGATACGACGC | 0.261 | 0.425 | 0.622 | 0.53 | -0.531 | -0.184 | 0.307 | -0.1 | 0.447 | 0.196 |
| CCGAGTAAGTTATGGGGCATTCAGGCAACGGTGA | 0.876 | 0.12 | 0.0533 | -0.856 | 0.399 | -0.507 | -0.558 | -0.445 | -0.0178 | -0.111 |
| ATATGAAGGTTAGCTGGGGTCATTCAGACTAGGC | 1.16 | 2.19 | 0.859 | 1.21 | 2.53 | 6.56 | 5 | 5.87 | 1.42 | 3.55 |
| CCTTACGGGTCACTGACAGGTTAAAGCATTTGGA | 3.63 | 4.02 | 0.71 | 0.495 | 4.09 | 3.98 | 0.033 | 5.21 | 0.619 | 3.94 |
| TCTAATTGGTCAAAGGTCACACACTCGAAATGCG | 3.57 | 6.22 | 4.31 | 4.82 | 12.2 | 6.35 | 1.5 | 7.91 | 5.86 | 5.27 |
| GCTTGCGGGTCAAAGGTTATAGCATGAATAGAAT | 6.08 | 6.75 | 0.506 | 0.0418 | 2.11 | 6.07 | 0.118 | 7.94 | 0.537 | 4.53 |
| CGTCCAAGGTCAAAGCTCAGTGAAGAGATGACGG | 3.54 | 3.35 | 0.259 | -0.242 | 3.06 | 3.96 | 0.865 | 4.6 | 1.16 | 5.14 |

| Sequence | PBM binding z-score [1] | PBM binding z-score [2] | PBM binding z-score [3] | PBM binding z-score [4] | PBM binding z-score [5] | PBM binding z-score [6] | PBM binding z-score [7] | PBM binding z-score [8] | PBM binding z-score [9] | PBM binding z-score [10] |
| --- | --- | --- | --- | --- | --- | --- | --- | --- | --- | --- |
| ATATGTAGGTTAGTTGGGGTCATTCAGACTAGGC | 6.81 | 5.83 | 2.02 | 2.15 | 3.78 | 6.79 | 7.04 | 5.99 | 2.35 | 3.21 |
| AGAATGAGGTTAAGATCAGCGAAACAGAATACAT | 1.69 | 2.37 | 1.19 | 0.858 | -0.266 | 0.978 | 0.422 | 1.82 | 0.555 | 1.83 |
| TCTTGCAGATCAACAGGAGGTTAAGAAAGATCGA | 0.996 | 0.188 | 0.472 | 0.407 | -0.378 | 0.713 | -0.172 | 0.812 | -0.193 | 0.489 |
| CCTACTGGGCCAAGGTGATTGATCAGTCAAAGCA | 3.98 | 3.6 | -0.461 | -1.01 | -0.0957 | -0.771 | -0.714 | -0.606 | -1.01 | 0.182 |
| TAGCCCAGGTCATGGGCCAGTATACCACGCGAAC | 0.271 | 2.71 | 0.391 | -0.431 | 0.53 | 2.24 | -0.39 | 2.96 | 0.0198 | 3.78 |
| CCTCGGAGGACAGAAGCTCAGAGCTGTCCGCTTT | -0.36 | -1.19 | -1.19 | -2.47 | -1.01 | -1.09 | -1.12 | -1.41 | -0.553 | 0.0741 |
| TCTTGTAGATCAACAGGTTAAGAAAGCTGGCCAA | 1.96 | 0.82 | 0.047 | 0.206 | 0.081 | 0.51 | 0.0471 | 0.981 | -0.173 | 0.375 |
| CCTACTGGGCCAGCAGGTCATTGATATCAACGTT | 3.7 | 4.16 | -0.155 | -0.528 | 1.02 | 1.46 | -0.0906 | 1.8 | -0.335 | 1.88 |
| GATACAGGGTCAAGTCCAGAGTACGCGTATTGAT | 3.07 | 4.1 | 1.84 | 0.844 | 4.21 | 4.36 | 0.54 | 5.16 | 1.38 | 4.64 |
| TTACGAAGGTGAGCTGAGGTCGTTGATCCAACTC | 0.758 | 1.28 | -0.294 | -0.134 | 0.215 | 5.29 | 0.95 | 1.56 | -0.794 | 1.79 |
| ATCTCTAGGGAACAAGTTCAGTGAAAGAGAGGAC | 0.484 | 0.703 | 0.478 | 0.258 | 0.773 | 1.36 | 1.25 | 0.667 | 0.314 | 1.3 |
| TGAATGAGGTTAAAGATCAGGCAACGTGGCGTCG | 2.24 | 3.79 | 0.599 | 0.0672 | 0.811 | 1.83 | 0.118 | 2.92 | -0.39 | 2.02 |
| AGAATGAGGTGAAGATCAGGGAAACAGAATACAT | 4.13 | 4.03 | 1.46 | 0.73 | 0.633 | 0.242 | 0.183 | 0.786 | 0.494 | 1.32 |
| CGACCAAGGTCAAGGTCAGTGAAAGAGACTCGAA | 3.29 | 4.75 | 0.143 | -0.162 | 3.87 | 4.59 | 0.777 | 4.89 | 1.42 | 5.78 |
| TGAATGAGGTTATAAGACCAGGGAACGTTGCAAA | 1.18 | 1.75 | 0.985 | 0.561 | 0.257 | 0.794 | -0.0148 | 1.33 | 0.0796 | 1.29 |
| TCTTGTAGATCAAAGGTTAAGAATGCCGAAGCCT | 2.34 | 3.51 | 1.47 | 0.478 | 1.27 | 1.95 | -0.149 | 2.85 | 0.414 | 1.87 |
| TCCAGTAGGTTACCAATGGGGCATTCAGCTTTCT | 4.6 | 4.34 | -0.355 | -0.253 | 0.0888 | 0.286 | -0.589 | 0.451 | -0.883 | 1.31 |
| CAAACTCGGTCACCGGAAGGTCAAAGTCCGCATG | 4.82 | 5.21 | 0.644 | 0.562 | 4.4 | 4.75 | 1.84 | 5.66 | 1.31 | 4.61 |
| TCTAGTTGGTCAAAGGTCACACAATCGAAATGCG | 3.58 | 6.28 | 1.49 | 2.13 | 4.36 | 5.97 | 2.1 | 7.76 | 3.91 | 5.16 |
